Compounds without any hit were thinned out: in the full panel of roughly 83,000, 20% have a hit.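 Results are percent growth after 48 hours of single-concentration exposure. 100 means growth as in untreated cells, lower positive values show inhibition; negative values down to -100 show cell death.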 Values without a mark were called inactive. Active and inactive are the calls of the source. Rule for the calls: active = growth percent below 10; inactive = the rest.

Holding throughout (test): NCI-60 one-dose screen, 48 h (100 = growth as untreated, 0 = no growth, -100 = all killed)
Holding throughout (conditions): 10 µM unless noted

In test [1] the test system is HCT-15 colon.
For test [2], the system named is HT29 colon.
Test [3] concerns SNB-19 CNS.
The test system of test [4] is U251 CNS.
For test [5], the system named is PC-3 prostate.
The test system of test [6] is SK-MEL-5 melanoma.
Test [7] concerns UACC-62 melanoma.
Test [8] concerns LOX IMVI melanoma.
The subject of test [9] is SK-MEL-28 melanoma.
In test [10] the test system is SK-MEL-2 melanoma.
Test [11] concerns EKVX NSCLC.
The test system of test [12] is SN12C renal.
Test [13] has as its system UO-31 renal.
Test [14] has as its system TK-10 renal.
Test [15] deals with ACHN renal.
Test [16] deals with CAKI-1 renal.
In test [17] the test system is A498 renal.
For test [18], the system named is CCRF-CEM leukemia.
Test [19] deals with MOLT-4 leukemia.

As to `Cc1ccc(-c2nc(C#N)c(S(=O)(=O)n3nc(-c4ccccc4)cc3N)o2)cc1`, the growth in test [1] is 67.6%; in [2], 56%; in test [3], 93.7%; in test [4], 96.7%; in test [5], 101%; in test [6], 99.8%. The growth in test [7] was 94.3%; in [8] it was 28%; in [9], 108%; in test [10], 99.4%; in test [11] it was 99%; in [12], 90.2%. Moreover, the growth in test [13] is 92%; in test [14], 18.1%; in test [15], 25.3%; in [16], -41.1% (active); in [17], 126%; in [18], 4.2% (active). The growth in test [19] is 1.21% (active).
Consider `CCCCNC(=O)Oc1ccc(/C(=C(\C)c2ccccc2)c2ccc(OCCN(CC)CC)cc2)cc1`, for which the growth was 17.7% in [1]; 4.17% (active) in test [2]; 89.2% in [3]; 53.8% in test [4]; 59.6% in [5]; 48.2% in test [6]. For the same compound, the growth in test [7] was 68.3%; in test [8], 74.8%; in [9] it was 75.7%; in test [10] it was 92.1%; in [11], 80.8%; in test [12] it was 83.3%. Moreover, the growth is 44.1% in test [13]; 88.1% in test [14]; 88% in test [15]; 82.5% in [16]; 65.3% in test [17]; 60.1% in test [18]. Also, in test [19], the growth is 42%.
Take `COc1ccc2[nH]c(=O)c(/C=N/Nc3nc(-c4ccccc4)cs3)c(O)c2c1`: the growth in [1] is 20.5%; in test [2], 70.2%; in test [3], 75.4%; in test [4] it was 44.3%; in test [5], 58.9%; in [6] it was 65.2%. In addition, the growth was 62.7% in test [7]; 60% in test [8]; 76% in test [9]; 83.1% in test [10]; 53.8% in [11]; 73.8% in [12]. The growth in test [13] is 42.5%; in test [14], 90.2%; in [15] it was 48.6%; in test [16], 43.7%; in test [17] it was 94.9%; in test [18], 26.5%. Besides, the growth in test [19] was 35.2%.
Regarding `C=C1CC2(OC1=O)C(=O)N(CCCN1C(=O)C3(CC(=C)C(=O)O3)c3ccccc31)c1ccccc12` (stereo not drawn), the growth in test [1] was -28.1% (active); in test [2], -51.5% (active); in [3], 76.6%; in test [4] it was 45.4%; in [5], 51.3%; in [6], 74.4%. Moreover, the growth in test [7] was 23.2%; in [8], -82.8% (active); in test [9] it was -13.8% (active); in test [10], 52.8%; in test [11], 69.9%; in [12], -38.6% (active). For the same compound, the growth in test [13] is -39.3% (active); in test [14] it was -9.34% (active); in test [15], -17.9% (active); in test [16], -7.27% (active); in test [17] it was 70.4%; in [18] it was -13.8% (active). In addition, the growth in [19] was 1.03% (active).
Take `CCN1CCN(CC(=O)N2c3cccc4cccc(c34)N(C(=O)CN3CCN(CC)CC3)C2c2cn(-c3ccccc3)nc2-c2cccc([N+](=O)[O-])c2)CC1`: the growth is -45.5% (active) in [1]; -41.5% (active) in test [2]; 8% (active) in [3]; -82.1% (active) in test [4]; 21.6% in test [5]; -92.5% (active) in test [6]. In addition, the growth is -82.4% (active) in [7]; -82.1% (active) in test [8]; -87.6% (active) in [9]; -9.31% (active) in test [10]; 36.5% in [11]; -53% (active) in test [12]. Moreover, the growth in test [13] is -26.1% (active); in test [14] it was -41.4% (active); in test [15] it was -43.6% (active); in test [16] it was -5.5% (active); in test [17], 74.7%; in test [18], -33.6% (active). Also, in test [19], the growth is -33.7% (active).
As to `O=C(NNC(=O)N1c2ccccc2C=Cc2ccccc21)c1ccc2ccccc2c1`, the growth in test [1] is 95.4%; in test [2] it was 88.6%; in test [3], 95.3%; in test [4] it was 92.6%; in [5] it was 74.9%; in test [6], 92%. In addition, the growth is 81.1% in test [7]; 93.6% in test [8]; 98.4% in test [9]; 98.5% in [10]; 89% in [11]; 90.5% in test [12]. The growth in [13] was 88%; in [14], 102%; in [15] it was 96.1%; in [16], 96.8%; in test [17] it was 94.1%; in test [18], 95%. Moreover, the growth in [19] was 94.9%.
For `CCC(=O)Oc1ccc(/C(=C(/C)Cc2cccc(OC)c2)c2ccc(OCCN(C)C)cc2)cc1`, the growth was 48.2% in [1]; 43.7% in test [2]; 92.6% in [3]; 71.3% in test [4]; 85.5% in [5]; 92.9% in test [6]. The growth in [7] is 103%; in test [8] it was 73.4%; in test [9], 110%; in [10], 100%; in test [11], 94.4%; in test [12], 85.9%. Further, the growth in test [13] was 67.4%; in test [14], 99.4%; in [15] it was 99.5%; in test [16] it was 91.3%; in test [17], 84.4%; in test [18], 42.8%. The growth in test [19] was 68.4%.
